The list shows a part of the results. Inconclusive results are not listed. The source made the active and inactive calls.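 The calls were made as follows: active = percent of control activity at or below 60%; inconclusive = HPLC trace unusable from injection failure or solvent front hiding peaks; inactive = the rest, plus ubiquitin peak ratio over a set limit.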
molecular target: Ubiquitin carboxyl-terminal hydrolase BAP1 (Homo sapiens) (UniProt Q92560); test: BAP1 deubiquitinase inhibitors, hit retest, confirmation, orthogonal assay, biochemical, Ub-ethyl ester substrate, HPLC readout (AID 753); settings: purified BAP1, Ub-ethyl ester hydrolysis; at 20 µM, active compounds read low
Sequence (Q92560 whole entry, looked up): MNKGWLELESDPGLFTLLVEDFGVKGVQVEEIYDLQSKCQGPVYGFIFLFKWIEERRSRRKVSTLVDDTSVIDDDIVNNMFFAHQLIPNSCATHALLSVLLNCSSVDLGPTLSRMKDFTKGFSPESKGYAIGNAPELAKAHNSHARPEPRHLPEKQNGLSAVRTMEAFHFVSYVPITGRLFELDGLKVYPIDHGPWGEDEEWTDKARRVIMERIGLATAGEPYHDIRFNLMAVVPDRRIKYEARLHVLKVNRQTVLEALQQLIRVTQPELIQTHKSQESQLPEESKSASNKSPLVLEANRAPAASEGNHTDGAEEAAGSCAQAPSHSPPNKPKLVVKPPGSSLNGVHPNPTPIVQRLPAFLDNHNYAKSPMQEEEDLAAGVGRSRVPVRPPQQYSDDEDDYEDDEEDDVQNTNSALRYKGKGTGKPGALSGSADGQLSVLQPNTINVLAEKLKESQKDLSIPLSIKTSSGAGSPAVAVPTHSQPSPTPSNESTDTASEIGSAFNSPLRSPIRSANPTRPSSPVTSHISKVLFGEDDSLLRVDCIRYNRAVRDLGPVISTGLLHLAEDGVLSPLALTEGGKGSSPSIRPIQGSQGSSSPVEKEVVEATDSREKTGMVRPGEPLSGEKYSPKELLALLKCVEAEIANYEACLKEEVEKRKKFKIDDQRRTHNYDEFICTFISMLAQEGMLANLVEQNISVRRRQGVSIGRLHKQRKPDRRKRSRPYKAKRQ

% of control activity, inactive:
CCC(c1nnnn1C1CCCC1)N(Cc1cccs1)Cc1cc2cccc(C)c2[nH]c1=O (configuration not stated) 99.7%, Fc1ccc(-c2ccc(-c3nn4c(-c5ccco5)nnc4s3)o2)cc1 106%, C=CCn1c2ccccc2c2nnc(SC(CC)C(=O)Nc3nc(C)c(C(=O)OCC)s3)nc21 (configuration not stated) 73.6%, O=c1c2ccccc2nc(CSc2nnnn2-c2ccccc2)n1-c1ccccc1 83.3%, N#Cc1c(/N=C/N2CCCC2)oc(-c2ccccc2)c1-c1ccccc1 111%, Fc1ccc2nc(Nc3nc4c(s3)CCCC4)sc2c1 142%

outcome, inactive:
CCOc1ccc(CN(Cc2ccco2)C(c2cccs2)c2nnnn2C(C)(C)C)cc1 (configuration not stated)
